Screens (PubChem)
Nrf2 activator = activators of Nrf2 (ARE) signaling. AREc32 ARE-luciferase reporter (MCF7-derived line), luminescence, 24 h. Potency, µM (doses to about 46.1 µM), hits mostly activators. 410,000 compounds, 0.31% hits; further: nearly all actives have a fitted effect of over 65% in size
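AREc32_Fluc, 1000 cells/well, OPTI-MEM + 5% FBS, o/n 37 deg C 5% CO2; 23 nL cpd by pin tool, 24 hr; Steady-Glo 30 min RT, luminescence.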
GALK inh = galactokinase (human) inhibition. Potency, µM (highest dose often 57.5 µM), actives largely listed as inhibitors. 270,000 compounds, 0.007% hits. Purified GALK, Kinase-Glo residual ATP luminescence
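The enzyme phosphorylates galactose (100 uM) using ATP (35 uM); inhibition is detected as higher residual ATP, quantified by bioluminescence after 1 h reaction at room temperature, pH 8.0.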
TrxR1 substrate = is turned over as a substrate by rat TrxR1; O89049; purified TrxR1 substrate turnover, NADPH consumption readout; Potency, µM (doses to about 114 µM); 390,000 compounds, 0.01% hits; AID 588456; further: nearly all actives have a fitted effect of over 50% in size
Target sequence (O89049 whole entry, looked up): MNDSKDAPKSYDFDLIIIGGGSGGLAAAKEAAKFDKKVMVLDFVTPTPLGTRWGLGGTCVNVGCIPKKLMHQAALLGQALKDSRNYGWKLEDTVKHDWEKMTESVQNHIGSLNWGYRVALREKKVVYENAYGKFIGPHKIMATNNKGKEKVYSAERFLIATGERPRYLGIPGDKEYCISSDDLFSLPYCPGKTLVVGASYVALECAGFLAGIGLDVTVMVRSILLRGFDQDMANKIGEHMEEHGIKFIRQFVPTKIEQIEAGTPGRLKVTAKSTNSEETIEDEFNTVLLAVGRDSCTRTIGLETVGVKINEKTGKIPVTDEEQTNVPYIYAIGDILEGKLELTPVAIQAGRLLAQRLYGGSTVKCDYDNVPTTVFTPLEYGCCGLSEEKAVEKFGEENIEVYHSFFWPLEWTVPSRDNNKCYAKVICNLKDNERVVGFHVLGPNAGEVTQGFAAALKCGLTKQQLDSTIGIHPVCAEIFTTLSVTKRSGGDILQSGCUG
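Rat TrxR1, dispensed at 90 nM, was prereduced with 400 uM NADPH (final) for 5 min at ~22 deg C, then incubated with compound 15 min before 400 uM selenite. A first-read NADPH fluorescence drop versus no-compound background flagged substrates.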
TrxR1 inh = rat TrxR1 inhibition. O89049. 390,000 compounds, 1% hits. Potency, µM (highest dose often 114 µM), actives largely listed as inhibitors. recombinant rTrxR1, NADPH fluorescence consumption, selenite substrate; further: nearly all actives have a fitted effect of over 65% in size
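Rat TrxR1 (90 nM in the dispensed reagent) was pre-reduced with 400 uM NADPH for 5 min at room temperature, then incubated with compound for 15 min. After 400 uM selenite was added, NADPH fluorescence (Ex 340/Em 450 nm) was followed for 8 min.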
Nrf2 inh = inhibitors of Nrf2 signaling; Potency, µM (highest dose often 46 µM), usual class: inhibitors; A549 ARE-Fluc reporter, luciferase luminescence, 18-24 h; 360,000 compounds, 2.1% hits; further: nearly all actives have a fitted effect of over 60% in size
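A549 ARE_Fluc cells (5000/well, 5% FBS OPTI-MEM) pre-incubated 2 h, then treated with compounds 18-24 h at 37C/5% CO2 in concentration-response. CellTiter-Fluor viability read first; BugLite luciferase luminescence after 15 min at room temperature gives Nrf2 activity.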
A549 viability = counter-screen for Nrf2 inhibitors: cytotoxicity in A549 cells; A549 ARE-Fluc cells, CellTiter-Fluor viability, 18-24 h; Potency, µM (titrated, usually from 46 µM), hits mostly inhibitors; 390,000 compounds, 0.16% hits; AID 504648
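Cytotoxicity counterscreen: CellTiter-Fluor fluorescence was measured in A549 ARE_Fluc cells after 18-24 h of compound exposure in a concentration series. The subsequent BugLite luminescent read reports ARE-luciferase activity.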
Each line names hits and unclear results; the compound was inactive in the other large screens. An excerpt weighted towards active compounds, which were near 3% of everything screened. The call rests on the fitted dose curve; in most records, active means well fitted curve in the direction sought with a large enough effect; inconclusive means small, poorly fitted or top-dose-only effect, or another doubt; inactive means no such curve, though single readings can be large; an effect the other way counts as inactive or inconclusive.

Cn1cc(SCC(=O)NC2CCCCC2)c2ccccc21	none
CN(Cc1ccc(OCC(O)CN2CCCCC2)cc1)Cc1ccnc2ccccc12 (stereo not given)	Nrf2 inh 5.8µM
Cc1cccc(C)c1NC(=O)c1cc(S(=O)(=O)N2CCc3ccccc32)cn1C	none (no result: GALK inh)
COc1ccc(CCNc2nc(SCc3ccc(F)cc3)nc3ccccc23)cc1OC	none (no result: GALK inh, Nrf2 inh)
CCOc1ccc(NC(=O)c2ccncc2)cc1	none
CCOc1ccc(S(=O)(=O)Nc2cccc(-c3ccc(N4CCCC4)nn3)c2)cc1	none (no result: GALK inh, Nrf2 inh)
CCCC(=O)N(C)c1ccc(/C=C2\C=Cc3ccccc32)cc1	TrxR1 inh 20µM (no result: Nrf2 activator, GALK inh, Nrf2 inh, A549 viability)
COc1ccc(OC)c2sc(N3CCN(C(=O)CCS(=O)(=O)c4ccc(F)cc4)CC3)nc12	none (no result: GALK inh, Nrf2 inh)
CCO[C@H]1OC(C(=O)N2CCN(Cc3ccccc3)CC2)=C[C@@H](c2ccccc2)[C@@H]1CCCO	none
CC1CCN(C(=O)COC(=O)/C=C/c2ccc(Br)o2)CC1	TrxR1 inh 25.1µM (no result: GALK inh)
CCCCCCCCCCCCCCCC[n+]1ccc(C)c2ccccc21	TrxR1 inh inconclusive (no result: Nrf2 activator, GALK inh, Nrf2 inh, A549 viability)
Nc1nc(Cl)nc2c1ncn2[C@@H]1O[C@H](CO)[C@H](O)[C@H]1O	none (no result: Nrf2 activator, GALK inh, TrxR1 substrate, Nrf2 inh, A549 viability)
CC(C)(C)c1nnc(NC(=O)CCS(=O)(=O)c2ccccc2)s1	Nrf2 activator 15.8µM
O=C(CN1CCN(c2ccccn2)CC1)Nc1ccc(OCc2ccccc2)cc1	Nrf2 inh 21µM
O=C(O)CC1(CC(=O)Nc2cc(C(F)(F)F)cc(C(F)(F)F)c2)CCCCC1	Nrf2 inh 23.1µM
O=C1NC[C@@H](c2ccccc2)OC(=O)[C@H](Cc2ccc(F)cc2)C/C=C\C[C@@H]1CC(=O)N(CCO)Cc1ccccc1	Nrf2 inh 26µM, A549 viability inconclusive (no result: GALK inh)
Cc1ccc(-c2cc(C(=O)Nc3cccnc3)c3ccccc3n2)o1	Nrf2 activator inconclusive, TrxR1 inh 8.91µM
CCC(C)(C)C(=O)Nc1ncc(S(=O)(=O)c2ccc([N+](=O)[O-])cc2)s1	Nrf2 inh inconclusive
O=C1OC(/C(=C\Nc2cc(Cl)ccc2O)[N+](=O)[O-])c2ccccc21 (stereo not given)	Nrf2 activator 11µM, Nrf2 inh inconclusive
COc1ccc(/C=C2\SC(c3ccc(C)cc3)=NC2=O)cc1OC	TrxR1 inh inconclusive, Nrf2 inh 16µM
N#CC(C#N)=Cc1cc2ccccc2nc1N1CCCCC1	Nrf2 activator inconclusive, TrxR1 inh 18µM
O=c1oc(-c2ccco2)nc2ccccc12	none
CC1(O)c2ccccc2C(=O)N1Cc1ccccc1 (stereo not given)	none
O=C(CSCc1cnn(-c2ccccc2)c1-n1cccc1)NCc1ccccc1F	Nrf2 inh inconclusive (no result: GALK inh)
C=CC[C@H](CC(=O)N(CCO)Cc1ccccc1)C(=O)N[C@H](COC(=O)[C@H](CC=C)CC(=O)OC(C)(C)C)Cc1c[nH]c2ccccc12	Nrf2 inh inconclusive, A549 viability inconclusive (no result: GALK inh)
O=C(CSc1ncnc2ccccc12)NCc1ccco1	none
COc1ccc(C(=O)NC(=O)Nc2cc(C)ccn2)cc1	Nrf2 inh 7.31µM
CC(=O)N1c2ccc(C)cc2Sc2c1ccc1ccccc21	none (no result: GALK inh)
FC(F)(F)c1cc(Cl)c2nc(-c3ccccc3)cn2c1	Nrf2 activator inconclusive (no result: Nrf2 inh)
O=C(c1cc(C(=O)c2ccco2)cc(C(=O)c2ccco2)c1)c1ccco1	none
C=CCN(c1ccc(F)cc1)S(=O)(=O)c1cc(C(=O)NC2CCC(O)CC2)ccc1Cl (stereo not given)	Nrf2 inh 16.4µM (no result: GALK inh)
Cc1c(CC(=O)NCCCCCC(=O)O)c(=O)oc2cc3c(cc12)CCC(C)(C)O3	TrxR1 inh inconclusive, Nrf2 inh 10.3µM
Cc1ccc(NC(=O)c2cc(-c3ccc(C)o3)nc3ccccc23)cc1	TrxR1 inh 11.2µM
CCC1CN(C(=O)N2CCC(C(=O)NCc3cc(OC)ccc3OC)CC2)c2ccccc2O1 (stereo not given)	none (no result: GALK inh)
Cc1sc(NC(=O)CN2CCCC2)nc1-c1ccc2c(c1)CCN2C(=O)c1cccc(F)c1	Nrf2 inh 23µM, A549 viability inconclusive
C#CCOCCOCCOCCNc1nc(N2CCN(C(=O)CCCCCCCCCCNC(=O)Cn3cc(CCCCCN)nn3)CC2)nc(N2CCN(C(=O)CCCCCCCCCCNC(=O)Cn3cc(CCCCCN)nn3)CC2)n1	TrxR1 inh 11µM (no result: GALK inh)
Cc1ccnc(NC(=O)CCC(=O)N(CC(=O)NC(C)(C)C)c2ccc3c(c2)OCCO3)c1	none
c1ccc(OCCCCn2cnc3ccccc32)cc1	Nrf2 inh 23µM
Cc1ccc(C)c(N2CCN(C(=O)CCS(=O)(=O)c3ccc4c(c3)CCN4C(=O)C3CC3)CC2)c1	Nrf2 inh 26µM
COc1cccc(NC(=O)CCCNC(=O)Cn2cnc3sc(C)c(C)c3c2=O)c1	none
C=CC[C@@H](CC(=O)N(CCO)Cc1ccccc1)C(=O)N[C@@H](COC(=O)[C@H](CC=C)CC(=O)OC(C)(C)C)Cc1c[nH]c2ccccc12	Nrf2 inh 23µM, A549 viability inconclusive (no result: GALK inh)
CC12CN3CC(C)(CN(C1)C3c1ccc(OCc3ccccc3)cc1)C2=O (stereo not given)	none (no result: GALK inh)
OCCCNc1ncnc2sc(-c3ccccc3)cc12	Nrf2 inh inconclusive
CCOC(=O)c1sc2nc(C)nc(NCc3ccccc3OC)c2c1C	Nrf2 inh 20.6µM
COc1cccc(-c2nc(CS(=O)CC(=O)NC(C)CCc3ccccc3)c(C)o2)c1 (stereo not given)	TrxR1 inh 28µM
Cc1ccc(-n2ncc3c(NCc4ccccc4)ncnc32)cc1C	none (no result: GALK inh, Nrf2 inh)
COc1ccc(-c2nc(SCC(=O)NC3CCCC3)c(-c3ccc(F)cc3)[nH]2)cc1	Nrf2 inh 16.4µM (no result: GALK inh)
Cc1ccc(-c2cc(C(=O)O)c3ccccc3n2)s1	TrxR1 inh 79µM
